# Assay results reported in the supplement of paper PMC11732987, “Enantioselective OTUD7B fragment discovery through chemoproteomics screening and high-throughput optimisation” (Communications Chemistry, 2025).
# A number with no mark means an inactive call.
# Tests used:
# Assay in all cases: log2 ratio of Biotin-Ahx-Ub-VS probe labelling (fragment/DMSO); higher = less target engagement (more negative = stronger competition), active = hit call of the paper (q ≤ 0.05, log2 ratio ≤ -1)
# Conditions in all cases: compound concentration: 200 uM; treatment time: 3 h
# OTUD6B = target: T1, OTUD6B (UniProt Q8N6M0)
# T1 sequence (whole entry): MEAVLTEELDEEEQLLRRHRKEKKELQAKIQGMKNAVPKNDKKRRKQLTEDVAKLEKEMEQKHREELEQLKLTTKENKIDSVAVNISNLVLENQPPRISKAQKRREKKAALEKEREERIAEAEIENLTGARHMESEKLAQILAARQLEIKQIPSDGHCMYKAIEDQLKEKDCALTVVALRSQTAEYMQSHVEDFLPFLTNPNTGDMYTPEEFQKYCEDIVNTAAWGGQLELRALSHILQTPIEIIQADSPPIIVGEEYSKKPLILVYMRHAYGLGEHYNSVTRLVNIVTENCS
# Summary of the method: (§1)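 HEK293T lysate (495 µg per sample, in Tris/CHAPS/IGEPAL buffer with protease inhibitors) was treated in triplicate with fragment at 200 µM or with DMSO for 3 h. It was then treated with Biotin-Ahx-Ub-VS (0.5 µM final) for 1 h. Labelled DUBs were NeutrAvidin-enriched, digested with LysC and trypsin, and run by diaPASEF LC-MS/MS. Spectronaut label-free quantities were global-median-normalised. Values are average log2 ratios fragment/DMSO by unpaired t-test, using proteins with ≥2 unique peptides.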
# OTUD7B = target: T2, OTUD7B (UniProt Q6GQQ9)
# T2 sequence (whole entry): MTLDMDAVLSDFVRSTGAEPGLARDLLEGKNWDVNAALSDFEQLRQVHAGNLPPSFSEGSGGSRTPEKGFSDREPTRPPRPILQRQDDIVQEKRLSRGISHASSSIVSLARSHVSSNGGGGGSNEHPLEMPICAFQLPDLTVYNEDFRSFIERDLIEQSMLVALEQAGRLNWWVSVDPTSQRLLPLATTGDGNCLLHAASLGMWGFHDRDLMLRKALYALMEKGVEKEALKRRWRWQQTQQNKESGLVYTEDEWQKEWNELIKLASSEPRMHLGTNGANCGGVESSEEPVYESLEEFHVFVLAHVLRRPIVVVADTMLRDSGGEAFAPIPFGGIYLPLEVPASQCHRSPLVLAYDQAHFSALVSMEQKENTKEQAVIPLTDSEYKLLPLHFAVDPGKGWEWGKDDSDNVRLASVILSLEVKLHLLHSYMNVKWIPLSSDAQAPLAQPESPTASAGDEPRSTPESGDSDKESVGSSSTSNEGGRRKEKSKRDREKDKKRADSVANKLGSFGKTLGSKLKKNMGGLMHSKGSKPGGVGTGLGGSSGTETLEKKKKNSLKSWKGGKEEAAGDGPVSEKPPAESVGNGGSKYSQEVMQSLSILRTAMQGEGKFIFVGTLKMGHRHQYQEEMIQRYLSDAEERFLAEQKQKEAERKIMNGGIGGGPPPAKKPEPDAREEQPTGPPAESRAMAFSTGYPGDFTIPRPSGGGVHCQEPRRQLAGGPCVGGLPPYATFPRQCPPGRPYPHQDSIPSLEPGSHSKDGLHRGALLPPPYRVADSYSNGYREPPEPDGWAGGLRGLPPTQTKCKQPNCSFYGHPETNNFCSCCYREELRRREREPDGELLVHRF
# Summary of the method: as §1
# PRPF8 = PRPF8 (UniProt Q6P2Q9)
# Summary of the method: as §1
# PSMD7 = target: T3, PSMD7 (UniProt P51665)
# T3 sequence (whole entry): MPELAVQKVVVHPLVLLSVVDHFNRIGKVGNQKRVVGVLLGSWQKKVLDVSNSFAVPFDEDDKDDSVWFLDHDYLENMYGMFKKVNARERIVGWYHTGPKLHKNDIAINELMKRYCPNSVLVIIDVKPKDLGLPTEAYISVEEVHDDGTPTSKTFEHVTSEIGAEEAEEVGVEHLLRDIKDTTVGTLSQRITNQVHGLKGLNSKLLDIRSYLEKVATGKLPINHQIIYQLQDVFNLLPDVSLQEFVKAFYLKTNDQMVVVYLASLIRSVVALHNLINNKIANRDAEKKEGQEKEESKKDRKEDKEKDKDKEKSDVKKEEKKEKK
# Summary of the method: as §1
# UCHL1 = UCHL1 (UniProt P09936)
# Sequence of UCHL1 (P09936 whole entry, looked up): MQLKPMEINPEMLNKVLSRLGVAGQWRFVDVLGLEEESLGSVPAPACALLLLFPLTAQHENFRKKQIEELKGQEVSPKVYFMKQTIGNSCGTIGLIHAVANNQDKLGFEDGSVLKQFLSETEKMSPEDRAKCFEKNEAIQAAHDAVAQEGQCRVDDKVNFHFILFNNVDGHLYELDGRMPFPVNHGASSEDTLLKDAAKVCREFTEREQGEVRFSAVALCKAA
# Summary of the method: as §1
# UCHL3 = target: T4, UCHL3 (UniProt P15374)
# T4 sequence (whole entry): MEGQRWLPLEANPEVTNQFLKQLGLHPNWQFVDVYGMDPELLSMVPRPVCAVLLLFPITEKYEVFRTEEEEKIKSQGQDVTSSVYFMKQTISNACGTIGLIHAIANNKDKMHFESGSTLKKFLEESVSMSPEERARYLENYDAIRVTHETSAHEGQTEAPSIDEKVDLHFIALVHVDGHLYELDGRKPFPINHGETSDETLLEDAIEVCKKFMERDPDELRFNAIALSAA
# Summary of the method: as §1
# UCHL5 = target: T5, UCHL5 (UniProt Q9Y5K5)
# T5 sequence (whole entry): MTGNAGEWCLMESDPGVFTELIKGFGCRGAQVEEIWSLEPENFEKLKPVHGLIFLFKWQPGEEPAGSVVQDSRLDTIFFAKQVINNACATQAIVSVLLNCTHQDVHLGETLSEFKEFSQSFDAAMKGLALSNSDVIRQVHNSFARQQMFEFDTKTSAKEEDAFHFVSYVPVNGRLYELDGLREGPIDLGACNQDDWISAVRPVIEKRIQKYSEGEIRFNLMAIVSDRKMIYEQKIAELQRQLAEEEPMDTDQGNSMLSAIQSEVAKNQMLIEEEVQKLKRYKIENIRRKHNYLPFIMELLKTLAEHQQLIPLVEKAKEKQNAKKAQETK
# Summary of the method: as §1
# USP10 = USP10 (UniProt Q14694)
# Sequence of USP10 (Q14694 whole entry): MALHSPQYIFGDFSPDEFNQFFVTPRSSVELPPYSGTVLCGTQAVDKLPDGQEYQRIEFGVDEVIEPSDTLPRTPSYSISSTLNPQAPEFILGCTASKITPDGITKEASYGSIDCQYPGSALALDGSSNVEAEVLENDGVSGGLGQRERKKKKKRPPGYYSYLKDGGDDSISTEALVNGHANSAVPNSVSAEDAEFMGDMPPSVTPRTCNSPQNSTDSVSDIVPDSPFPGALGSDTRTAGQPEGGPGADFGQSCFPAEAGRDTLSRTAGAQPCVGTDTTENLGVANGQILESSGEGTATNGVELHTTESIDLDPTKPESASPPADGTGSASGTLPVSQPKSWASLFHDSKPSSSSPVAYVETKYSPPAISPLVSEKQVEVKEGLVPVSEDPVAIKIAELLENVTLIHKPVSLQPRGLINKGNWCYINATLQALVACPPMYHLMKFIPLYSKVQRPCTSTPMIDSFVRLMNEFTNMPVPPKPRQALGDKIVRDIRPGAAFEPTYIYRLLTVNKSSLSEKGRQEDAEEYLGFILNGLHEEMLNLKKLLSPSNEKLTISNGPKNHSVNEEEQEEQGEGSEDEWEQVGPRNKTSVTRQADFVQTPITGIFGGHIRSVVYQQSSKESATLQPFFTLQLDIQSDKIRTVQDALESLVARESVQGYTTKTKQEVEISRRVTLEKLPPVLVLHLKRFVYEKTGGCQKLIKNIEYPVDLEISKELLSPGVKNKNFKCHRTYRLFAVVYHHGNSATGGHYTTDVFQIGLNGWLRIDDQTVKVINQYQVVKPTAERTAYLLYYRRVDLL
# Summary of the method: as §1
# USP15 = target: T6, USP15 (UniProt Q9Y4E8)
# T6 sequence (whole entry): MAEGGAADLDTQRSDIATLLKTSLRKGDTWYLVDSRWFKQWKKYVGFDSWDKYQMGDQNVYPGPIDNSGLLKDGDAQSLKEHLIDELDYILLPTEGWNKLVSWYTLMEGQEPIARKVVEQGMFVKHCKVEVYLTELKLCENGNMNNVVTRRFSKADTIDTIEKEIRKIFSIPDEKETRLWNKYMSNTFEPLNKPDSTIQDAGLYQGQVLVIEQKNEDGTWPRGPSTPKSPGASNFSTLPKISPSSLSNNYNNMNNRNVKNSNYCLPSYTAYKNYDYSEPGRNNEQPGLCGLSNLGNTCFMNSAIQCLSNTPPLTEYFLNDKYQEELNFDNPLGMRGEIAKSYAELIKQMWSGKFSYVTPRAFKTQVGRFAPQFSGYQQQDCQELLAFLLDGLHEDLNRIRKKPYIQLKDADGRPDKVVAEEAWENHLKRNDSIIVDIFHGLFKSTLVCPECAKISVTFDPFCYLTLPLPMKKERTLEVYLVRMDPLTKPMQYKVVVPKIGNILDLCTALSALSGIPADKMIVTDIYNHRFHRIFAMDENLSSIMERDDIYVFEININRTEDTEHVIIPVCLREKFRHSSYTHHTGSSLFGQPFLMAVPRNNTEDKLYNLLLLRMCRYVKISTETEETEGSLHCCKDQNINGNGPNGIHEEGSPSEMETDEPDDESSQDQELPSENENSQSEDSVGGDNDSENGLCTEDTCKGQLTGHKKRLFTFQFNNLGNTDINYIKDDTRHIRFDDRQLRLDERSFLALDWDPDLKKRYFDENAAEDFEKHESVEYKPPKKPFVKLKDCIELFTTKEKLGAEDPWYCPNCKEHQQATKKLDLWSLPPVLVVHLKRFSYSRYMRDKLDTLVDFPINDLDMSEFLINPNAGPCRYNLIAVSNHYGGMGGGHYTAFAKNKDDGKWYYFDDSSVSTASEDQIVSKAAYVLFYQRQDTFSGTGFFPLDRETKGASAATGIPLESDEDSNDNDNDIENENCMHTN
# Summary of the method: as §1
# USP16 = USP16 (UniProt Q9Y5T5)
# Sequence of USP16 (Q9Y5T5 whole entry, looked up): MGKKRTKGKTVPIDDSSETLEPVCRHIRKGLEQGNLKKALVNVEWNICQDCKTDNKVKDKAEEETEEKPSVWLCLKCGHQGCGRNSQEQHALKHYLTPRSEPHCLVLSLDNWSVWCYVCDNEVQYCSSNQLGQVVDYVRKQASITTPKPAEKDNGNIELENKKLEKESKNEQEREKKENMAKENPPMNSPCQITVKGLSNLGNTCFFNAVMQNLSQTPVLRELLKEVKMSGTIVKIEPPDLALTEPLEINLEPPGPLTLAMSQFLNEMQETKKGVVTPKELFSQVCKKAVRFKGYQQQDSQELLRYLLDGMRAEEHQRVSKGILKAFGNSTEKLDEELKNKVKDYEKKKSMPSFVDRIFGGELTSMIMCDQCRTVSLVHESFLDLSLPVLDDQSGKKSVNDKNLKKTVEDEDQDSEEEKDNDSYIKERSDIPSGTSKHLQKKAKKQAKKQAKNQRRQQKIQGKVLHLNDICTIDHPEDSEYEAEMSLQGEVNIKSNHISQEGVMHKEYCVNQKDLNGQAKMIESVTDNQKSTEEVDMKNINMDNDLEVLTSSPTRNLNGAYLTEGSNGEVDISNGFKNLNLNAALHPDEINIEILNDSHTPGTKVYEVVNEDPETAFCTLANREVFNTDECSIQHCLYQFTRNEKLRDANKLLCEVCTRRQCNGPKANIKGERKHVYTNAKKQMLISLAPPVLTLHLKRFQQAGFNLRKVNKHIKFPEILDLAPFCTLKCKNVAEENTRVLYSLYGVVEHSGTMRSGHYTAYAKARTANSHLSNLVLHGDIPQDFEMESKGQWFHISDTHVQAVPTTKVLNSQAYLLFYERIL
# Summary of the method: as §1
structure (smiles),measurement,setting,value
Cc1ccc(C)c(NC(=O)CCl)c1,log2 ratio of Biotin-Ahx-Ub-VS probe labelling,OTUD6B,-0.56
same,log2 ratio of Biotin-Ahx-Ub-VS probe labelling,OTUD7B,-0.844
same,log2 ratio of Biotin-Ahx-Ub-VS probe labelling,PRPF8,-0.000105
same,log2 ratio of Biotin-Ahx-Ub-VS probe labelling,PSMD7,-0.209
same,log2 ratio of Biotin-Ahx-Ub-VS probe labelling,UCHL1,-1.17 (active)
same,log2 ratio of Biotin-Ahx-Ub-VS probe labelling,UCHL3,-0.416
same,log2 ratio of Biotin-Ahx-Ub-VS probe labelling,UCHL5,-0.568
same,log2 ratio of Biotin-Ahx-Ub-VS probe labelling,USP10,-0.39
same,log2 ratio of Biotin-Ahx-Ub-VS probe labelling,USP15,-0.203
same,log2 ratio of Biotin-Ahx-Ub-VS probe labelling,USP16,-0.0434
